Here are results for 83 molecules from publication PMC4336329 (PLoS ONE, 2015).

The campaign covered roughly 310,000 compounds. About 14,000 (4.5%) showed an effect of 50% or more. The effect is printed as a negative number. The sample holds strong results, similar compounds and a random draw of the others, so the mix is not that of the screen.
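Further: peak tail current of the secondary pulse compared with the same well before compound.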

The assay deals with human ether-à-go-go-related gene (hERG) potassium channel (human, UniProt Q12809). In words: primary screen, population patch clamp on CHO cells stably expressing hERG; higher = less effect of the substance.
Sequence of human ether-à-go-go-related gene (hERG) potassium channel (Q12809 whole entry, looked up): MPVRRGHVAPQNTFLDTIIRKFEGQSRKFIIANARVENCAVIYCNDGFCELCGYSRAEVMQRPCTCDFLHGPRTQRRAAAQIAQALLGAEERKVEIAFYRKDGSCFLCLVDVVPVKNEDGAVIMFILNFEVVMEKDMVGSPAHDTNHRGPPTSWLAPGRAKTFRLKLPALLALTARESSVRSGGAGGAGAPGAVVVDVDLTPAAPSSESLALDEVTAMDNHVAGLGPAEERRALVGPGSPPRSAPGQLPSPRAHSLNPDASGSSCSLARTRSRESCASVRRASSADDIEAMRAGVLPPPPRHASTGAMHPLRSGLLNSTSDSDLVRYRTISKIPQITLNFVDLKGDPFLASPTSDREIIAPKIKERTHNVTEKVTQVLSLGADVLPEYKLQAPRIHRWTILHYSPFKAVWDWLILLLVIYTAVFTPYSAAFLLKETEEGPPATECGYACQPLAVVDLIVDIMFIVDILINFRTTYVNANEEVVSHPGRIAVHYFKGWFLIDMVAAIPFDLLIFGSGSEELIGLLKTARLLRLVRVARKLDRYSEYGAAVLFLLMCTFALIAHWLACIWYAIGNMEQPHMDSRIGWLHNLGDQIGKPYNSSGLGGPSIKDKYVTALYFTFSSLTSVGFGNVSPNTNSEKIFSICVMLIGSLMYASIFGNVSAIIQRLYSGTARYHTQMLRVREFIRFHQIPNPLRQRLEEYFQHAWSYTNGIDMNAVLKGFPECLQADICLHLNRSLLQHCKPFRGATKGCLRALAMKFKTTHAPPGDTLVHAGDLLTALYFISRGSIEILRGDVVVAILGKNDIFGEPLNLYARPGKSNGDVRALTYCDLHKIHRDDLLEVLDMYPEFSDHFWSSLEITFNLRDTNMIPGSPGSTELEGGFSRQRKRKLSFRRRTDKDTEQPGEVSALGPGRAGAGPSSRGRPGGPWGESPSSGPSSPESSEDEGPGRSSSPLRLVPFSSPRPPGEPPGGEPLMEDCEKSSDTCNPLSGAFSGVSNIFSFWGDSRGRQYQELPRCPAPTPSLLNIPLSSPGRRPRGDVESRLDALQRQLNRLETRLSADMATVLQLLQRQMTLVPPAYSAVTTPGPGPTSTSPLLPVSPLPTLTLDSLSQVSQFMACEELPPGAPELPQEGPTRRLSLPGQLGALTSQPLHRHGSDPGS
With `O=C(OCC(=O)N1CCN(c2ccccc2)CC1)c1ccc(Cl)cc1[N+](=O)[O-]`, the “hERG current change (%, negative = inhibition) at 10uM” value is reported as -63.6%.

Turning to `C=CCNC(=O)CN(Cc1ccccc1)S(=O)(=O)c1ccccc1`, the “hERG current change (%, negative = inhibition) at 10uM” value is recorded as -4.02%.

With `NS(=O)(=O)c1ccc(CCNc2nc(CN3CCOCC3)nc3sc4c(c23)CCC4)cc1`, the “hERG current change (%, negative = inhibition) at 10uM” value is on record as -31.2%.

Consider `CCOc1ccccc1CNC(=O)Cn1ccc2cc(S(=O)(=O)N3CCCCCC3)ccc21`, for which the “hERG current change (%, negative = inhibition) at 10uM” value was found to be 10.4%.

Turning to `Cc1ccnc(OC(C(=O)O)C(OCCc2ccccc2)(c2ccccc2)c2ccccc2)n1` (centres unmarked), the “hERG current change (%, negative = inhibition) at 10uM” value was found to be 23.2%.

As to `CCOC(=O)N1CCN(CC(=O)Nc2nc3ccccc3s2)CC1`, the “hERG current change (%, negative = inhibition) at 10uM” value was -35.5%. Regarding `CCOc1ccc(C(=O)NCC(=O)OCC(=O)Nc2ccccc2OC)cc1`, the “hERG current change (%, negative = inhibition) at 10uM” value is -18.1%.

`N#Cc1ccc(OCc2nnc(SCC(=O)c3ccccc3)n2-c2ccccc2)cc1`: the “hERG current change (%, negative = inhibition) at 10uM” value stood at -40.8%. The figure for `COc1cnn(-c2ccc(C)cc2)c(=O)c1SCc1ccccc1` is -20.9%; for `Cc1cc(=O)[nH]c(COc2ccccc2)n1` it is 17.2%; for `CNC(=O)c1ccccc1Sc1ccccc1C#N` it is 19.1%. Consider `COc1cc(C)c(CN2CCN(C(C)C(=O)NC(C)c3ccccc3)CC2)cc1OC` (centres unmarked), for which the “hERG current change (%, negative = inhibition) at 10uM” value is on record as -18.3%.

As for `COc1ccccc1CNc1ncc(-c2ccc(F)cc2)n1C.O=C(O)C(=O)O`, the “hERG current change (%, negative = inhibition) at 10uM” value is -62%. The result for `CCCCn1c(=NC(=O)c2ccco2)c(C(=O)OCC)cc2c(=O)n3ccccc3nc21` reads -71.7%; that for `Cc1ccc(N2CC(C(=O)Nc3ccc(S(=O)(=O)N4CCCC4)cc3)CC2=O)cc1` (centres unmarked), -8.07%; that for `COc1ccc(/C=C(/NC(=O)c2ccc([N+](=O)[O-])cc2)C(=O)NCCCN(C)C)cc1`, -93.4%. The result for `O=C(Cc1ccccc1)NN1C(=O)c2ccccc2C1=O` reads -9.37%; that for `COc1ccc(S(=O)(=O)NC(C)C(=O)NCc2ccncc2)cc1OC` (centres unmarked), 15.7%. The figure for `CC(C)N1CCN(Cc2cccc(-c3ccco3)c2)CC1CCO` (centres unmarked) is -35.9%. Regarding `C=CCN1C(=O)C(O)(CC(=O)c2ccc(OC)cc2OC)c2cc(Br)ccc21` (centres unmarked), the “hERG current change (%, negative = inhibition) at 10uM” value is listed as -3.68%.

For `CC(C)CNC(=S)NC1CC2CCCC(C1)N2Cc1cccs1` (centres unmarked), the “hERG current change (%, negative = inhibition) at 10uM” value was -34.8%.

Regarding `Cl.N=c1n(CCO)c2ccccc2n1Cc1ccc(Cl)cc1`, the “hERG current change (%, negative = inhibition) at 10uM” value is -40.1%. The figure for `Cn1c(=O)[nH]c(=O)c2c1nc(SCCN1CCOCC1)n2Cc1ccccc1` is -54.4%; for `COc1ccc(C(=O)OCCc2sc[n+](CC(=O)c3ccccc3)c2C)cc1.[Br-]` it is -48.9%.

Regarding `Cc1ccc(OCC(=O)NNC(=O)CCc2ccccc2)c(Br)c1`, the “hERG current change (%, negative = inhibition) at 10uM” value is on record as 10%. Turning to `Cc1ccc(S(=O)(=O)N(CC(=O)Nc2ccc(C(N)=O)cc2)C(=O)N2CCN(C)CC2)cc1`, the “hERG current change (%, negative = inhibition) at 10uM” value was -0.0686%. The figure for `Cc1cc(Cl)ccc1N(CC(=O)NCc1ccccc1)S(C)(=O)=O` is -1.12%.

As to `COc1ccc(-c2cc(C(=O)NC3CCCC3)c3ccccc3n2)cc1`, the “hERG current change (%, negative = inhibition) at 10uM” value was -21.6%. The figure for `CCNC(=O)c1ccc(N(C)S(=O)(=O)c2cccs2)cc1` is 26.5%. With `N#Cc1c(N)nc2c3c(sc(=N)c2c1N)NC(=O)CC3c1c(F)cccc1Cl` (centres unmarked), the “hERG current change (%, negative = inhibition) at 10uM” value was determined as -15.7%. For `COc1ccc(-c2n[nH]c3c2C(c2ccc(OC)c(OC)c2)N(c2ccccc2)C3=O)cc1` (centres unmarked), the “hERG current change (%, negative = inhibition) at 10uM” value is listed as 3.73%.

Consider `O=c1[nH]ncn2cccc12`, for which the “hERG current change (%, negative = inhibition) at 10uM” value is on record as 24.1%. The figure for `Cc1cccc(CCNc2nc3ccc(C)cc3n3cnnc23)c1` is 17.3%. The result for `O=C(N/C(=C\c1ccccc1)C(=O)N1CCOCC1)c1ccccc1Cl` reads 0.479%; that for `Cc1c(OC(C)C(=O)NCC(O)c2ccccc2)ccc2c3c(c(=O)oc12)CCC3` (centres unmarked), -13.3%; that for `CCCN1CCC(NC(=S)Nc2ccc([N+](=O)[O-])cc2)CC1`, -52.6%. The figure for `O=S(=O)(NCC(c1ccccc1)N1CCNCC1)c1ccc(Cl)cc1` (centres unmarked) is -28.6%; for `O=C(Nc1cccc(S(=O)(=O)N2CCOCC2)c1)C1CCCC1` it is -4.03%; for `COc1ccc2cc(C(c3nnnn3C3CCCC3)N3CCOCC3)c3nnnn3c2c1` (centres unmarked) it is -51.7%. For the molecule `CCOC(=O)C1CCN(c2c(N3CCN(Cc4ccccc4)CC3)c(=O)c2=O)CC1`, the “hERG current change (%, negative = inhibition) at 10uM” value is -73.4%. The result for `CC(=O)Oc1cc2cccc(OC(C)=O)c(=O)c2c(OC(C)=O)c1OC(C)=O` reads 1.34%. `NS(=O)(=O)c1ccc2nc(NC(=O)c3ccncc3)sc2c1`: the “hERG current change (%, negative = inhibition) at 10uM” value worked out at 13.9%.

For `Cc1csc(SCC(=O)Nc2nnc(C)s2)n1`, the “hERG current change (%, negative = inhibition) at 10uM” value was determined as 15%.

On to `CC(NC(=O)NC1CCCCC1)c1ccccc1` (centres unmarked), for which the “hERG current change (%, negative = inhibition) at 10uM” value came out at -3.12%. The figure for `COc1cc(CN2CCN(Cc3ccc(C)cc3)C(CCO)C2)cc(OC)c1O` (centres unmarked) is -51.6%.

As to `CCOc1ccc(S(=O)(=O)N2CCCCC2)cc1NC(=O)Cc1ccsc1`, the “hERG current change (%, negative = inhibition) at 10uM” value is listed as 2.15%. The figure for `Cc1cc(C(=O)N2CCN(c3ccc([N+](=O)[O-])cc3)CC2)n[nH]1` is -78.5%; for `O=C(CCN1CCN(CC(=O)Nc2ccccc2Cl)CC1)Nc1ccccc1F` it is -69.1%; for `Fc1cnc(N2CCOCC2)nc1N1CCc2ccccc21` it is -19.5%. The figure for `O=C(c1ccco1)N1CCN(Cc2nnc(-c3cccc(Br)c3)o2)CC1` is -62.2%. The figure for `Cc1ccc(N2C(=O)C(NC(=O)c3c(F)cccc3F)(C(F)(F)F)C3=C2CC(C)(C)CC3=O)cc1` (centres unmarked) is 9.34%; for `Cc1ccc(N2CCCn3c2cc(C)c(C#N)c3=O)cc1Cl` it is -22.8%.

With `CC(C)C1CC(CCNCc2ccc(N(C)C)cc2)(c2ccccc2)CCO1` (centres unmarked), the “hERG current change (%, negative = inhibition) at 10uM” value was -24.6%. The figure for `COc1cccc(CN2CCN(Cc3cc(OC)c(OC)cc3[N+](=O)[O-])CC2)c1.O=C(O)C(=O)O` is -46.3%; for `N#Cc1ccc(-c2ccc3c(c2)OCO3)nc1SCC(=O)OCc1ccccc1` it is 9.22%. `COC(=O)c1sccc1Oc1ccc(F)cc1[N+](=O)[O-]`: the “hERG current change (%, negative = inhibition) at 10uM” value was 1.74%.

Take `O=C(COn1nnc2ccc(S(=O)(=O)N3CCOCC3)cc21)NCCc1ccccc1`: the “hERG current change (%, negative = inhibition) at 10uM” value is -8.87%. The result for `CC1CCCN(C(=O)Cn2c3ccccc3c3nc4n(c(=O)c32)CCS4)C1` (centres unmarked) reads -3.59%; that for `N#Cc1cnn2c(C(F)(F)F)c3c(nc12)CCCC3`, -5.18%.

As for `Cc1ccc(C(=O)N/C(=C\c2ccco2)C(=O)NCc2cccnc2)cc1`, the “hERG current change (%, negative = inhibition) at 10uM” value is -65.2%. As to `Cc1csc(NC(=O)CSc2nnc(-c3ccccn3)n2-c2ccc(C)c(C)c2)n1`, the “hERG current change (%, negative = inhibition) at 10uM” value is given as -78.5%. The figure for `NC(=O)C1CCN(CC(=O)Nc2ccccc2Sc2ccccc2)CC1` is -35.3%; for `O=C(COc1ccccc1Cl)Nc1ccc(CN2CCCCC2)cc1` it is -33.7%. The result for `CN1CCN(/N=C/c2c(O)n(Cc3ccc(F)cc3)c(=O)[nH]c2=O)CC1` reads 0.78%. Regarding `S=C1NCN(Cc2cccnc2)CN1Cc1ccccc1`, the “hERG current change (%, negative = inhibition) at 10uM” value is given as 22.8%. The result for `CCc1ccccc1N1C(=O)/C(=C/c2ccc(N3CCN(C)CC3)o2)C(=O)NC1=S` reads 1.18%; that for `N#Cc1ccc(CN2CCN(C(=O)CNS(=O)(=O)c3ccc4c(c3)OCCCO4)CC2)cc1`, -20.8%; that for `CCc1ccccc1NC(=O)c1cc(-c2cccc(O)c2)on1`, 12.7%. The figure for `COC(=O)c1cc(COC(=O)c2cccnc2SC)oc1C` is -5.24%; for `Nc1ccc(-c2cc(N)n(-c3ccccc3)n2)cc1` it is 0.669%.

`COc1ccc(C(=O)C2CCCN(C(=O)c3ccoc3C)C2)cc1F` (centres unmarked): the “hERG current change (%, negative = inhibition) at 10uM” value is recorded as -6.04%. On to `CCn1nc(C)cc1C(=O)NC1CCCc2c1cnn2-c1cc(F)cc(F)c1` (centres unmarked), for which the “hERG current change (%, negative = inhibition) at 10uM” value was -5.58%.

In the case of `Cc1cc(C)nc(N/N=C/c2c(CO)cnc(C)c2O)n1`, the “hERG current change (%, negative = inhibition) at 10uM” value is listed as -10.7%. The figure for `O=C(CSc1nnc(-c2cccnc2)n1-c1ccccc1)Nc1ccccc1` is -76.3%; for `CCCCCn1c(=O)c(C(=O)Nc2ccccc2N)c(O)c2ccccc21` it is 21.4%; for `OC(COC(c1ccccc1)c1ccccc1)CN1CCc2ccccc2C1` (centres unmarked) it is -76.9%. Turning to `O=P(O)(OCc1ccccc1)OCc1ccccc1`, the “hERG current change (%, negative = inhibition) at 10uM” value is listed as 12.1%.

As for `Cc1c(Cl)cccc1-n1c(SCC(=O)N(C)Cc2ccccc2)nnc1-c1ccncc1`, the “hERG current change (%, negative = inhibition) at 10uM” value is -49.5%. Regarding `CN1CCC(=O)N([C@H](CSc2ccccc2)c2ccccc2)CC1`, the “hERG current change (%, negative = inhibition) at 10uM” value is reported as -64.9%. `Cn1nc(C(=O)Nc2nc3ccccc3[nH]2)c2ccccc2c1=O`: the “hERG current change (%, negative = inhibition) at 10uM” value is on record as -47.1%. As for `COc1ccccc1OCC(=O)NCCS(=O)(=O)N1CCN(c2ccccc2)CC1`, the “hERG current change (%, negative = inhibition) at 10uM” value is listed as -44.4%. The figure for `Br.Cn1c(=N)n(CC(=O)O)c2ccccc21` is -5.99%; for `CSc1ccc(C(=O)C2CCCN(C(=O)c3cc(C)n(C)n3)C2)cc1` (centres unmarked) it is -7.88%.
